Assay [1] can be described thus: liver-stage malaria parasite growth inhibition, primary screen, cell-based, HepG2, luciferase luminescence, HepG2 viability (AID 624349; in the data active means parasite load remaining mostly below about 12%, no sharp cut-off; inactive means mostly above about 10%;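 further: 100% = mean of DMSO negative control wells on the same plate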). The note with it: P. berghei liver stage in HepG2, luciferase luminescence, concentration not given here; parasite load remaining: stronger effect = lower value; viability: measured here: HepG2 viability without parasites.
Assay [2] is described as follows: Cy5 fluorescence interference with SSB-bound oligo, artefact control for HCV NS3 helicase inhibitor project, biochemical, NIH Clinical Collection, E. coli SSB (AID 743268).
In assay [3] the test system is Hepatitis C virus NS3 helicase. Briefly: HCV NS3 helicase inhibitors, primary screen, biochemical, fluorescence polarization, NIH Clinical Collection (AID 743270). The note with it: NS3 helicase binding to Cy5-dT15 DNA, stronger effect = higher value, concentration not given here. On the technique in general: In fluorescence polarisation assays a small probe gives low polarisation when free and higher when bound to something large.

In assay [4] the target is Single-stranded DNA-binding protein (Escherichia coli (strain K12)) (UniProt P0AGE0). As to the kind of experiment: E. coli SSB displacement from DNA, counter-screen for HCV NS3 helicase inhibitor project, biochemical, fluorescence polarization, NIH Clinical Collection (AID 743271; in the data active means inhibition above about 28%). As to conditions: stronger effect = higher value, concentration not given here.
The nature of assay [5]: fluorescence interference in NS3h assay format, artefact control for HCV NS3 helicase inhibitor project, biochemical, NIH Clinical Collection (AID 743272).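 Further: HCV NS3 helicase with a Cy5 labelled single stranded DNA probe.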 As to conditions: fluorescence interference counterscreen, stronger effect = lower value. Background: Counterscreens check selectivity or assay interference.
The nature of assay [6]: modulation of C. elegans fzo-1 (AID 1259413).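 Further: fzo-1 mutant C. elegans worms in liquid wells.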 As to conditions: C. elegans fzo-1 modulator screen, mean read-out; stronger effect = higher value.
For assay [7], the system named is F380Y/beta1. As to the kind of experiment: modulators of BK channel variants, profiling panel, selectivity assay, cell-based, U2OS BacMam, thallium flux, beta subunits (AID 1259406;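 active means thallium flux through the channel raised or lowered by more than 3 SD from vehicle-only wells, actives on both sides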;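 further: initial slope of Thallos dye fluorescence rise after thallium is added; log ratio against the mean of 0.3% DMSO vehicle wells on the same plate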). As to conditions: at 30 µM.
For assay [8], the system named is F380Y/beta4. The description is as above. As to conditions: at 30 µM.
The test system of assay [9] is R275C/beta4. The assay is described as above. As to conditions: at 30 µM.
In assay [10] the test system is R275C/Slo1WT/beta2. The assay is described as above. As to conditions: at 30 µM.
Assay [11] in a line: hESC survival regulators, cell-based (AID 493140).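 Further: cells exposed to compounds for four days before counting.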 The note with it: human embryonic stem cell survival screen; stronger effect = higher value.
The nature of assay [12]: viability rescue of complex I mutant cybrids, primary screen, cell-based, galactose medium, ATP luminescence (AID 1645843;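 active means z-score of at least 1.8 in each of two replicates, scored against plate mean and spread of sample wells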;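 further: positive z means more ATP and so rescue of galactose-driven cybrid death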). The note with it: complex I mutant cybrid cells, 72 h, stronger effect = higher value.
Assay [13] is described as follows: polyglutamine-triggered caspase-3 activation inhibitors, cell-based (AID 1583). As to conditions: polyglutamine-induced caspase-3 activation, cell assay; stronger effect = higher value;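 tested at 10 µM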.
Assay [14] can be described thus: suppressors of polyQ aggregation in yeast, 75Q-TubU reporter (AID 1593). As to conditions: Yeast 75Q polyglutamine aggregation reporter.
Assay [15] in a line: rescue of polyQ-huntingtin neuronal dysfunction in worms, whole organism, C. elegans mechanosensory neurons, N-terminal huntingtin (AID 1599). The note with it: touch response, stronger effect = higher value.
The nature of assay [16]: inhibitors of mitochondrial cytochrome c release, biochemical, purified mitochondria (AID 1603).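 Further: mouse liver mitochondria challenged with calcium chloride; signal normalized to the plate average as 100%.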 The note with it: stronger effect = lower value.
Assay [17] in a line: inhibitors of polyQ protein aggregation (AID 1604). As to conditions: polyglutamine-induced protein aggregation inhibition assay; stronger effect = higher value; tested at 2.5 µM.
Assay [18] is described as follows: enhancers of glutamate uptake in motor neurons, MN-1 cell line (AID 1612).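 Further: tested at 1 µM final; 0% = mean of DMSO vehicle wells on each plate; positive means more glutamate uptake than control and negative means less.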 As to conditions: MN-1 motor neuron cells, stronger effect = higher value.
The nature of assay [19]: suppressors of polyglutamine aggregation in yeast, 75Q-TubH (AID 1616). As to conditions: S. cerevisiae 75Q-TubH polyglutamine aggregation suppression; stronger effect = higher value.

Where “and” joins values, the source holds several entries; their conditions need not be identical. Equal values may be shown once. For part of these data: Results with a measured potency or affinity are listed apart. Calls of active or inactive are those of the source. Unless noted, how the calls were made is not given here.

As to `OCCN1C[C@H](O)[C@@H](O)[C@H](O)[C@H]1CO`, in assay [1], the parasite load remaining is 103% (inactive). Further, the viability (as a rule, a read-out of living cells in per cent, often relative to untreated cells) in [1] is 80%. The results for the fluorescence ratio in [2] and in assay [5] were 1.05 (inactive) and 0.93 (inactive), respectively. Also, the inhibition – broadly, the change of the read-out against control, counted positive when it falls – in assay [3] was -1.98% (inactive); in [4], -4.72% (inactive). Further, the mean signal in assay [6] was 232 (inactive). Further, the log fold change Tl+ flux in assay [7] was -0.0621 (inactive); in [8] it was -0.0159 (inactive); in [9] it was -0.031 (inactive); in assay [10] it was -0.0316 (inactive).
As to `CCS(=O)(=O)CCn1c([N+](=O)[O-])cnc1C`, the survival in assay [11] was 3.33 (inactive). The fluorescence ratio in assay [2] was 0.97 (inactive); in [5] it was 0.92 (inactive). For the same compound, the figures for the inhibition in [3] and in assay [4] were -0.22% (inactive) and 1.18% (inactive), respectively. For the same compound, in assay [6], the mean signal is 232 (inactive). Further, the z-score in assay [12] is 0.655 (inactive) and 0.575 (inactive). For the same compound, the log fold change Tl+ flux in assay [7] was 0.0365 (inactive); in assay [8], -0.041 (inactive); in assay [9], -0.0453 (inactive); in assay [10], -0.0158 (inactive).
In the case of `C[C@]12C=CC(=O)C=C1CC[C@@H]1[C@@H]2C(=O)C[C@@]2(C)[C@H]1CC[C@]2(O)C(=O)CO`, in assay [11], the survival was 15.9 (inactive). The fluorescence ratio is 0.107 (active) in assay [2] and 0.95 (inactive) in assay [5]. Besides, the inhibition is -0.45% (inactive) in assay [3] and -1.24% (inactive) in assay [4]. For the same compound, the z-score in [12] was 0.315 (inactive) and 0.45 (inactive). Besides, the log fold change Tl+ flux was 0.00863 (inactive) in assay [7], 0.000343 (inactive) in [8], -0.00291 (inactive) in assay [9] and -0.00226 (inactive) in [10].
For `CCOc1ccc2ccccc2c1C(=O)N[C@@H]1C(=O)N2[C@@H]1SC(C)(C)[C@@H]2C(=O)O`, the survival in assay [11] was 3.33 (inactive). Further, the parasite load remaining in [1] was 85.4% (inactive) and 87.9% (inactive). For the same compound, the viability in assay [1] is 103% and 91.5%. Also, the results for the fluorescence ratio in assay [2] and in assay [5] were 1.06 (inactive) and 0.98 (inactive), respectively. In addition, the inhibition in assay [3] was -10.4% (inactive); in [4] it was -6.58% (inactive). Further, the mean signal in [6] is 253 (inactive). Besides, the z-score in assay [12] was 0.835 (inactive). In addition, the log fold change Tl+ flux in assay [7] is -0.0293 (inactive); in assay [8], -0.0322 (inactive); in assay [9] it was -0.041 (inactive); in assay [10], 0.0157 (inactive).
With `CC(=O)OCC[N+](C)(C)C`, the inhibition was 26.2% in assay [13], -0.45% (inactive) in assay [3] and 0.29% (inactive) in assay [4]. Moreover, the score in assay [14] came out at 1.05. This compound also returned a rescue above control in assay [15] of 5.33. Also, the cytochrome c release ratio in assay [16] was determined as 1.31. In assay [17], this compound came in with an inhibition of aggregation of 74.9%. Further, the glutamate uptake change in [18] was -18.6%. Further, the aggregation suppression score in [19] came out at 1.22. The fluorescence ratio in [2] was 1.03 (inactive); in assay [5] it was 1.01 (inactive). Further, the mean signal in [6] was 251 (inactive). Also, in assay [12], the z-score was 1.64 (inactive) and 0.235 (inactive). Moreover, the log fold change Tl+ flux in assay [7] was 0.000642 (inactive); in [8], -0.0182 (inactive); in assay [9] it was 0.0607 (inactive); in assay [10], 0.0039 (inactive).
On to `COc1cc([C@@H]2c3cc4c(cc3[C@H](O)[C@H]3COC(=O)[C@H]23)OCO4)cc(OC)c1OC`, for which, in assay [11], the survival is 0.917 (inactive). Moreover, the parasite load remaining in [1] is 94.8% (inactive) and 112% (inactive) and 73% (inactive). Also, the viability in [1] is 107% and 103% and 113%. Moreover, the values for the fluorescence ratio in assay [2] and in assay [5] were 1.01 (inactive) and 1.03 (inactive), respectively. Besides, the inhibition in assay [3] is -0.45% (inactive); in assay [4] it was 1.05% (inactive). Also, the mean signal in assay [6] was 221 (inactive). Besides, in assay [12], the z-score was 0.5 (inactive). Besides, the log fold change Tl+ flux in [7] was 0.00363 (inactive); in assay [8] it was 0.0253 (inactive); in [9], 0.0119 (inactive); in assay [10], 0.00946 (inactive).

Values taken from PubChem BioAssay.
